Measured values as given in PubChem BioAssay (NCATS).
Values joined by “and” are separate entries in the source; they are usually repeats but may differ in a detail not shown here. Identical values can stand only once. Inconclusive results are not listed. Some structures have more than one record in an assay (separate samples or runs), and their calls can disagree. Active and inactive are the calls of the source. Unless noted, calls come from the whole dose curve; as a rule, active = well fitted curve in the direction sought with a large enough effect; inconclusive = small, poorly fitted or top-dose-only effect, or another doubt; inactive = no such curve, though single readings can be large; an effect the other way counts as inactive or inconclusive.

How the values were obtained:
[1] = biological target: Guanine nucleotide-binding protein G(i) subunit alpha-1 (Homo sapiens) (UniProt P63096); experiment: qHTS Assay for Inhibitors of RGS12 GoLoco Motif Activity (Green Fluorophore) (AID 879);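 note: 0% = labeled peptide with Gαi1 and full inhibition = labeled peptide alone without protein; negative values mean loss of peptide binding seen as reduced polarization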
Guanine nucleotide-binding protein G(i) subunit alpha-1 (Homo sapiens), sequence (P63096 whole entry, looked up): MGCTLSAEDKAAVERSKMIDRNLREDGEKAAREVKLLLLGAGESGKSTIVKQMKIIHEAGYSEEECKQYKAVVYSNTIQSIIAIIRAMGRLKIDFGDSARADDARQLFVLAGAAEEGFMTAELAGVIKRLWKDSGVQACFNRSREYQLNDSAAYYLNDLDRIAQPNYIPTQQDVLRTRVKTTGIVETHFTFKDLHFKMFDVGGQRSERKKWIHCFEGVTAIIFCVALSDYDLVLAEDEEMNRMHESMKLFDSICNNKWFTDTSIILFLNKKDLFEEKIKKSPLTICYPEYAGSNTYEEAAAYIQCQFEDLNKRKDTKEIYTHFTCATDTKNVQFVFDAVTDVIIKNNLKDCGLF
Method in brief: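 Fluorescence polarization assay: 50 nM Gαi1 with 10 nM FITC-labeled RGS12 GoLoco peptide in 10 mM Tris pH 7.5, 150 mM NaCl, 0.1 mM GDP, 0.05% NP40, 10 min at room temperature with compound.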

[2] = biological target: Cytochrome P450 2D6 (Homo sapiens) (UniProt P10635); experiment: qHTS Assay for Inhibitors and Substrates of Cytochrome P450 2D6 (AID 891); note: nearly all actives have a fitted effect of over 60% in size; note: potency is the fitted concentration of half-maximal effect
Cytochrome P450 2D6 (Homo sapiens), sequence (P10635 whole entry, looked up): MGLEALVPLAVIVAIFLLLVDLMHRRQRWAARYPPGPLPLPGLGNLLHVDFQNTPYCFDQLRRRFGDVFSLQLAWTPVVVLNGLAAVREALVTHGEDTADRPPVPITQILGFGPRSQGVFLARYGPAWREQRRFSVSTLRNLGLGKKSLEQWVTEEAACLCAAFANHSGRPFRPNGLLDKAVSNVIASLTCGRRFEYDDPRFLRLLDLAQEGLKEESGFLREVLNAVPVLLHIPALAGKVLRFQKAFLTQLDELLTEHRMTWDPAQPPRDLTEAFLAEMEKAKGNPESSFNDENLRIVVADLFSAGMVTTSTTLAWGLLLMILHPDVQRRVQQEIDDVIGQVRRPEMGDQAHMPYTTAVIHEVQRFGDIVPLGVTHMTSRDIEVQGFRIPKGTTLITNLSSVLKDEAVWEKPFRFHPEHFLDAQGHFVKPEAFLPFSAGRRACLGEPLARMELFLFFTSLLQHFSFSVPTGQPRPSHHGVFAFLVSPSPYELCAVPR
Method in brief: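 Human CYP2D6 (5 nM) with 30 uM Luciferin-ME EGE (at Km) in 100 mM KPO4, compound preincubated 10 min, then NADPH regeneration system for 60 min at room temperature. Luciferin read by luminescence; normalized to 1.43 uM quinidine.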

[3] = qHTS Assay for Identification of Small Molecule Agonists for Thrombopoietin (TPO) Signaling Pathway (AID 917); note: % is set by controls: 0 for no effect and ±100 for the full control effect
Method in brief: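 Murine Ba/F3 cells expressing human TPO receptor and GPIIb-promoter luciferase, IL-3-starved overnight, given compound plus TPO at 26 pM (EC50). After 24 h at 37 C, 5% CO2, luminescence read.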

[4] = biological target: Muscarinic acetylcholine receptor M1 (Rattus norvegicus) (UniProt P08482); experiment: qHTS Assay for Antagonists of Acetylcholine Muscarinic M1 Receptor: Measurement of IP-One Response (AID 944); note: nearly all actives have a fitted effect of over 75% in size; note: potency is the fitted concentration of half-maximal effect
Muscarinic acetylcholine receptor M1 (Rattus norvegicus), sequence (P08482 whole entry, looked up): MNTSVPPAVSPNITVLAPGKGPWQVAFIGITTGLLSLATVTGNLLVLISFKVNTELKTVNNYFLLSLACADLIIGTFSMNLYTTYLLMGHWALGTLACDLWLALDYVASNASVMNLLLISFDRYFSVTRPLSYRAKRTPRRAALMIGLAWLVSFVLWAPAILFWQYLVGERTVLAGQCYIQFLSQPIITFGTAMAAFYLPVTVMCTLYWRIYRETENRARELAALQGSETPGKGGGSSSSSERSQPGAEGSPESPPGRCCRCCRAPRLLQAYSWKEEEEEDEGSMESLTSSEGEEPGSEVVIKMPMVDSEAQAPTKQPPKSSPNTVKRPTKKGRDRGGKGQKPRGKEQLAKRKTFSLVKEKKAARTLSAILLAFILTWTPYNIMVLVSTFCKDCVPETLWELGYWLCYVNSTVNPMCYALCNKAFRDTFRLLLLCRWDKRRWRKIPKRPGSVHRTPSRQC
Method in brief: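 Steps: plate transfected CHO-M1 cells overnight; add test compound, 10 min; add carbachol (200 nM, EC80) in stimulation buffer with LiCl; incubate 30 min; add labelled IP1 tracer and anti-IP1 antibody in lysis buffer; read HTRF after 10 min.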

[5] = biological target: Pyruvate kinase (Leishmania mexicana) (UniProt Q27686); experiment: qHTS Validation Assay for Inhibitors of Leishmania Mexicana Pyruvate Kinase (AID 945);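 note: 0% = DMSO only neutral control wells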
Pyruvate kinase (Leishmania mexicana), sequence (Q27686 2-499 E452W): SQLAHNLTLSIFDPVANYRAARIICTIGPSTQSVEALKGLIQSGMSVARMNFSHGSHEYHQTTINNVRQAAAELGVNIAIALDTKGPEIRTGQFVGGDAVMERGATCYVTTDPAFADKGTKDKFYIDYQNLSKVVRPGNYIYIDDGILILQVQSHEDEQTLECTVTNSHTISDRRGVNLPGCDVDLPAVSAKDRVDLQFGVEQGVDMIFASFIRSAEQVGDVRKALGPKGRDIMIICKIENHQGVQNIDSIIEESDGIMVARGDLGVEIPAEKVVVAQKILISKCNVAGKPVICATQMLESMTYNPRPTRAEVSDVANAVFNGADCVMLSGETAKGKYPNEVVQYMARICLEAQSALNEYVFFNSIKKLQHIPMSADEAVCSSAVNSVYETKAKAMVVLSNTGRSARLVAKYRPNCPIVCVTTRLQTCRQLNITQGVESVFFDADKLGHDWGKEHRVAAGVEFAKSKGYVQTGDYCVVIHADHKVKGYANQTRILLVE
Method in brief: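 Substrate mix (0.5 mM PEP, 0.1 mM ADP, 7 mM MgCl2, 50 mM KCl, pH 7.2 imidazole) received compound by pin tool, then 0.2 nM LmPYK E451W. After 1 h at room temperature, PKLight was added and luminescence measured.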

[6] = biological target: Pyruvate kinase PKM (Homo sapiens) (UniProt P14618); experiment: qHTS Assay for Activators of Human Muscle Pyruvate Kinase (AID 954; active = well fitted curve in the direction sought with a large enough effect, not every such curve was filed as active;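 note: 0% = uninhibited enzyme and -100% = no enzyme or full thiadiazolimine inhibition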)
Pyruvate kinase PKM (Homo sapiens), sequence (P14618 whole entry, looked up): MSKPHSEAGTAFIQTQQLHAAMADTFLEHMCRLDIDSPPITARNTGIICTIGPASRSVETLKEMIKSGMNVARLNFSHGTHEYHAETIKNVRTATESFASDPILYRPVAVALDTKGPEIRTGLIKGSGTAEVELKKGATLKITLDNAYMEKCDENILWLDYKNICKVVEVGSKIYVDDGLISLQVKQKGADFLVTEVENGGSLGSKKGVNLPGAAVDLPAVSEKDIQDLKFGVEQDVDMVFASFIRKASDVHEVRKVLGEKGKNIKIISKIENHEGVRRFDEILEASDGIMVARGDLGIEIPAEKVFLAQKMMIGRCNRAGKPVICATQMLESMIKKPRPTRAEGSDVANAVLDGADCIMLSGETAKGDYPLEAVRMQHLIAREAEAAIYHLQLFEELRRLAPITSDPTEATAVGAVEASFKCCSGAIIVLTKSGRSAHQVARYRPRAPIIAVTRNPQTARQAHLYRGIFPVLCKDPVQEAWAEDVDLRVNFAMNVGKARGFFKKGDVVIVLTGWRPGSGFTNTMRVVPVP
Method in brief: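 Luminescence from a luciferase ATP-detection/stop reagent reported PKM2 activity. Reactions contained 0.1 nM purified human enzyme, 0.5 mM PEP, 0.1 mM ADP and 7 mM MgCl2 at pH 7.2, run 1 h at RT.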

[7] = biological target: Cytochrome P450 3A4 (Homo sapiens) (UniProt P08684); experiment: qHTS Assay for Activators of Cytochrome P450 3A4 (AID 885); note: nearly all actives have a fitted effect of over 65% in size
Cytochrome P450 3A4 (Homo sapiens), sequence (P08684 whole entry, looked up): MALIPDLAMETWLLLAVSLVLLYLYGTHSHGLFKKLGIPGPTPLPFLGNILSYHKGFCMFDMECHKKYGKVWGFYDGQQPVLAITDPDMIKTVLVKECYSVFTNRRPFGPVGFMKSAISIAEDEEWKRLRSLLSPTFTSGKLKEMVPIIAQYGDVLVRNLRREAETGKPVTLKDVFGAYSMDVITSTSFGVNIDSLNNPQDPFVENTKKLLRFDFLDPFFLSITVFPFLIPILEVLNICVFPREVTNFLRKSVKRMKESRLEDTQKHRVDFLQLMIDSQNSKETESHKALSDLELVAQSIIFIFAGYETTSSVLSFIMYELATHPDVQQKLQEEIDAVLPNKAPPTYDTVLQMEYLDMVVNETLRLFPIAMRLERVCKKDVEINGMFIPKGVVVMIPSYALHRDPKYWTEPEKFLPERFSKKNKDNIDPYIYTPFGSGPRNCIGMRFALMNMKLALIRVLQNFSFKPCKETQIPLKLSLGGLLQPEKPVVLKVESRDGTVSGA
Method in brief: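 20nM CYP3A4 + 25uM Luciferin-PPXE (=KM), 200mM KPO4; cpd 10 min RT; NADPH regen, 60 min RT; stop w/ detection buffer, 20 min; luminescence. Normalized to 57 uM ketoconazole.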

[8] = qHTS Assay for Identification of Small Molecule Antagonists for NFkB Signaling Pathway (AID 895; active = well fitted inhibition curve with a large enough effect in the signal ratio, with a control signal flat, not every such curve was filed as active; the % refers to the signal ratio; note: potency is the fitted concentration of half-maximal effect)
Method in brief: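 ME-180 NFkB-bla cells (beta-lactamase under NFkB response element), plated overnight, treated with compound then 10 pM TNF alpha (about EC50) for 5 hrs at 37 C. LiveBLAzer FRET read at 460/530 nm emission, 405 nm excitation.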

[9] = biological target: Cytochrome P450 2C19 (Homo sapiens) (UniProt P33261); experiment: qHTS Assay for Inhibitors and Substrates of Cytochrome P450 2C19 (AID 899); note: nearly all actives have a fitted effect of over 60% in size; note: potency is the fitted concentration of half-maximal effect
Cytochrome P450 2C19 (Homo sapiens), sequence (P33261 whole entry, looked up): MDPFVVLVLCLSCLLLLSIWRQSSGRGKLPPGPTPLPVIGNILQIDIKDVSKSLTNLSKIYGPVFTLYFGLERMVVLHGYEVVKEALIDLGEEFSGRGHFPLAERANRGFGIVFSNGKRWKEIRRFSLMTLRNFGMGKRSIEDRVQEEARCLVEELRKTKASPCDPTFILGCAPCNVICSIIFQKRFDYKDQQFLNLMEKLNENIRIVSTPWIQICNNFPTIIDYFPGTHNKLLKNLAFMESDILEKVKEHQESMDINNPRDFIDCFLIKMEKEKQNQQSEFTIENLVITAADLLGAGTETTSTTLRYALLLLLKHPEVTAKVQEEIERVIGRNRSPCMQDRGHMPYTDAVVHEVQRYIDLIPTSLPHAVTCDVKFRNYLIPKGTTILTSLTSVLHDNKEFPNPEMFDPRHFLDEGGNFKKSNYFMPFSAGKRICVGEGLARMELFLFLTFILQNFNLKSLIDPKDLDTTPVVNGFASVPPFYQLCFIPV
Method in brief: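 Signal comes from luciferase acting on luciferin released by CYP2C19-mediated hydroxylation of Luciferin-H EGE, 10uM (KM). Assay mix: 5nM enzyme, 50mM KPO4; 60 min at 37C with NADPH regeneration. Data normalized against 57uM ketoconazole.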

[10] = biological target: Cytochrome P450 3A4 (Homo sapiens) (UniProt P08684); experiment: qHTS Assay for Inhibitors and Substrates of Cytochrome P450 3A4 (AID 884); note: potency is the fitted concentration of half-maximal effect; nearly all actives have a fitted effect of over 50% in size
Method in brief: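 20 nM human CYP3A4 with 25 uM Luciferin-PPXE (at KM) in 200 mM KPO4, preincubated 10 min with compound; NADPH regeneration started a 60 min RT reaction. Luciferin detected by luminescence, normalized to 57 uM ketoconazole as full inhibition.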

[11] = qHTS Assay for Identification of Small Molecule Agonists for Hypoxia Response Element Signaling Pathway (AID 914; active = well fitted activation curve with a large enough effect in the signal ratio, with a control signal flat, not every such curve was filed as active; the % refers to the signal ratio; note: % of control where 0% means no effect); conditions: ME-180 (cervical carcinoma) HRE-bla reporter, beta-lactamase ratio, CoCl2, 17 h; stronger effect = higher value
Method in brief: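 Read-out: CCF4 FRET ratio of 460nm to 530nm emission (excitation 405nm) after 2.5 hours at room temperature, taken from HRE-bla ME-180 cells that had been exposed to compound and EC50 CoCl2 for 17 hours.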

[12] = qHTS Assay for Identification of Small Molecule Antagonists for Thrombopoietin (TPO) Signaling Pathway (AID 918); conditions: TPO-dependent cell signaling reporter, antagonist mode; note: potency is the fitted concentration of half-maximal effect; nearly all actives have a fitted effect of over 60% in size
Method in brief: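 First, Ba/F3 reporter cells expressing human TPO receptor were held overnight without IL-3. Next, compound and 26 pM TPO were added. After 24 hrs incubation at 37 C, luciferase luminescence under the Glycoprotein IIb promoter was recorded.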

CNC(=O)OCC[N+](C)(C)C
inactive: Potency [1] | Potency [2] | Potency [3] | Potency [4] | Potency [5] | outcome [6]

CCCN(CCC)[C@@H]1CCc2cccc(O)c2C1
inactive: Potency [1] | Potency [3] | Potency [5] | outcome [6]
7.08 µM (active) and inactive: Potency [4]
active: Potency [2] 3.16 µM and 794 nM

O=S1(=O)N(CCN2CC=C(c3c[nH]c4cc(F)ccc34)CC2)c2cccc3c2N1CCC3
active: Potency [2] 0.199 µM | Potency [9] 6.31 µM | Potency [4] 14.1 µM
inactive: Potency [1] | outcome [7] | Potency [8] | Potency [5] | outcome [6]

NNC(=O)c1ccc(O)cc1
active: Potency [10] 5.01 µM
inactive: Potency [1] | outcome [7] | Potency [8] | Potency [3] | Potency [5] | outcome [6]

CCCn1c(=O)c2[nH]c(C3CCCC3)nc2n(CCCOC(=O)c2ccc(S(=O)(=O)F)cc2)c1=O
inactive: Potency [1] | outcome [7] | Potency [3] | Potency [5] | outcome [6]
active: Potency [8] 10 µM

CN1CCC(c2c[nH]c3ccc(O)cc23)CC1
inactive: Potency [1] | outcome [7] | Potency [5] | outcome [6]

Nc1ccc(CCN2CCN(c3cccc(C(F)(F)F)c3)CC2)cc1
inactive: Potency [1] | outcome [7] | activation [11] -27.7% | Potency [5] | outcome [6]
active: Potency [9] 7.94 µM

O=P(O)(O)C(Cl)(Cl)P(=O)(O)O
inactive: Potency [1] | Potency [8] | Potency [9] | Potency [3] | Potency [4] | Potency [5] | outcome [6]

C[N+]1(C)CCN(c2ccccc2)CC1
inactive: Potency [1] | outcome [7] | Potency [3] | Potency [5] | outcome [6]

C[N+](C)(C)CC#CCN1CCCC1=O
inactive: Potency [1] | Potency [3] | Potency [4] | Potency [5] | outcome [6]
active: Potency [2] 3.98 µM

NC(=O)c1cc(N2CC2)c([N+](=O)[O-])cc1[N+](=O)[O-]
inactive: Potency [1] | outcome [7] | Potency [8] | Potency [3] | Potency [4] | Potency [5] | outcome [6]

Cc1[nH]c2ccc(O)cc2c1CCN
active: Potency [9] 7.94 µM
inactive: Potency [1] | outcome [7] | Potency [8] | Potency [3] | Potency [4] | Potency [5] | outcome [6]

C[N+](C)(C)CCOC(=O)CBr
inactive: Potency [1] | Potency [8] | activation [11] 16.2% | Potency [3] | Potency [4] | Potency [5] | outcome [6]

Cc1c2ccncc2c(C)c2c1[nH]c1ccccc12
active: Potency [2] 31.6 µM and 6.31 µM | Potency [9] 6.31 µM and 3.16 µM | Potency [12] 10 µM | Potency [4] 25.1 µM
inactive: Potency [1] | outcome [7] | Potency [5] | outcome [6]

O=[N+]([O-])c1ccc2nc(N3CCNCC3)ccc2c1
inactive: Potency [1] | outcome [7] | Potency [9] | activation [11] -10.4% | Potency [4] | Potency [5] | outcome [6]

Clc1cc(I)cc(Cl)c1NC1=NCCN1
active: Potency [2] 3.98 µM
inactive: Potency [1] | Potency [8] | Potency [3] | Potency [4] | Potency [5] | outcome [6]

CCCN(CCC)[C@H]1CCc2c(F)ccc(O)c2C1
active: Potency [2] 631 nM and 1.58 µM | Potency [4] 8.91 µM
inactive: Potency [1] | Potency [3] | Potency [5] | outcome [6]

NC(=O)COc1c(F)cc(SCCNS(=O)(=O)c2ccccc2)cc1F
inactive: Potency [1] | outcome [7] | Potency [3] | Potency [5] | outcome [6]

NCCCP(=O)(O)O
inactive: Potency [1] | outcome [7] | activation [11] -8.81% | Potency [3] | Potency [5] | outcome [6]

COc1ccc2c(c1)/C(=C/c1cnc[nH]1)C(=O)N2
active: Potency [12] 10 µM
inactive: Potency [1] | outcome [7] | Potency [5] | outcome [6]

NC(=O)CI
inactive: Potency [1] | outcome [7] | Potency [8] | Potency [5] | outcome [6]
active: Potency [12] 3.16 µM

NCCc1c[nH]c2ccc(C(N)=O)cc12
inactive: Potency [1] | Potency [8] | Potency [3] | Potency [4] | Potency [5] | outcome [6]
